In PubChem BioAssay AID1159580 (chemical genetic matrix, 2015):
The whole screen tested about 5,500 compounds, of which about 2,000 (36%) were called active. About 18% were inconclusive and are not listed. Cut-off read from the data, not from the text of the source: active = normalized growth mostly below about 0.91 (no sharp cut-off); inconclusive = no clear call, values can overlap the other calls; inactive = mostly above about 0.92. The list shows a part of the results.

Test: chemical genetic growth profiling, strain panel (AID 1159580);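 note: tested at 20 µM; growth read once vehicle control cultures reached saturation at 30 °C; 1 = growth at the plate median or of vehicle wells; lower values mean less growth of the strain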
Settings: growth OD

Measured: normalized growth

COc1c(Br)cc([N+](=O)[O-])c(OC)c1C(N)=O
inactive: S. cerevisiae deletion strains, locus YBR229C, strain ROT2, hits give low values 1.03 | S. cerevisiae deletion strains, locus YCL061C, strain MRC1, hits give low values 1.01 | S. cerevisiae deletion strains, locus YDL101C, strain DUN1, hits give low values 1.03 | S. cerevisiae deletion strains, locus YDL134C, strain PPH21, hits give low values 1.01 | S. cerevisiae deletion strains, locus YDR150W, strain NUM1, hits give low values 0.986 | S. cerevisiae deletion strains, locus YEL061C, strain CIN8, hits give low values 1.02 | S. cerevisiae deletion strains, locus YGR078C, strain PAC10, hits give low values 1.02 | S. cerevisiae deletion strains, locus YHR030C, strain SLT2, hits give low values 1.07 | S. cerevisiae deletion strains, locus YHR087W, strain rtc3, hits give low values 1.01 | S. cerevisiae deletion strains, locus YJL187C, strain SWE1, hits give low values 1 | S. cerevisiae deletion strains, locus YJR043C, strain POL32, hits give low values 1.04 | S. cerevisiae deletion strains, locus YJR075W, strain HOC1, hits give low values 1.01 | S. cerevisiae deletion strains, locus YLR039C, strain RIC1, hits give low values 1.02 | S. cerevisiae deletion strains, locus YLR058C, strain SHM2 (second series), hits give low values 1.01 | S. cerevisiae deletion strains, locus YLR085C, strain ARP6, hits give low values 1.02 | S. cerevisiae deletion strains, locus YLR262C, strain YPT6, hits give low values 1.01 | S. cerevisiae deletion strains, locus YML094W, strain GIM5, hits give low values 1 | S. cerevisiae deletion strains, locus YMR219W, strain ESC1, hits give low values 1.03 | S. cerevisiae deletion strains, locus YMR263W, strain SAP30, hits give low values 0.946 | S. cerevisiae deletion strains, locus YNL153C, strain GIM3, hits give low values 1.02 | S. cerevisiae deletion strains, locus YNL298W, strain CLA4 (second series), hits give low values 1.01 | S. cerevisiae deletion strains, locus YNL322C, strain KRE1, hits give low values 1.02 | S. cerevisiae deletion strains, locus YNR030W, strain Alg12, hits give low values 1.03 | S. cerevisiae deletion strains, locus YPL055C, strain LGE1, hits give low values 0.928 | S. cerevisiae deletion strains, locus YPL241C, strain CIN2, hits give low values 1.02 | S. cerevisiae deletion strains, locus YPR135W, strain CTF4, hits give low values 1.1 | S. cerevisiae strains, strain wild type, hits give low values 1.03
